Results on 8 compounds are retold here after PubChem BioAssay (NCI).

Test systems include SR leukemia; RPMI-8226 leukemia; OVCAR-5 ovarian; OVCAR-4 ovarian; SK-OV-3 ovarian; IGROV1 ovarian; OVCAR-3 ovarian; HS 578T breast; NCI/ADR-RES ovarian; T-47D breast; BT-549 breast; MDA-MB-435 melanoma; SW-620 colon; MCF7 breast; HCT-116 colon; HCC-2998 colon; KM12 colon; MDA-MB-468 breast; OVCAR-8 ovarian.
Common to all, as to assay: NCI-60 one-dose screen, 48 h (100 = growth as untreated, 0 = no growth, -100 = all killed)
What all share (conditions): 10 µM unless noted

Molecules are shown by their SMILES. Compounds without any hit were thinned out: in the full panel of roughly 83,000, 20% have a hit.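 How to read the values: 0–100, growth inhibition (40 = 60% inhibited); 0, no net growth; -100 to 0, cell death (-40 = 40% of starting cells died; -100 = all dead).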 Values without a mark were called inactive. Activity calls are given as the source filed them. Rule for the calls: active = growth percent below 10; inactive = the rest.

On to `COc1ccc(NC(=O)Nc2ccc(OCc3ccc(F)cc3)cc2)cc1`, for which the growth in the assay on SR leukemia is 78.7%; in the assay on RPMI-8226 leukemia, 88.7%; in the assay with OVCAR-5 ovarian, 72.9%; with OVCAR-4 ovarian it was 20%; in the assay on SK-OV-3 ovarian, 76.2%; in the assay on IGROV1 ovarian, 78.1%. The growth with OVCAR-3 ovarian is 58.5%; with HS 578T breast, 29.4%; in the assay with NCI/ADR-RES ovarian, 51.2%; with T-47D breast it was 84.7%; in the assay with BT-549 breast, 84.9%; in the assay on MDA-MB-435 melanoma, 83%. For the same compound, the growth in the assay on SW-620 colon is 73.6%; with MCF7 breast, 57.6%; in the assay on HCT-116 colon it was 58.1%; in the assay with HCC-2998 colon, 90.8%; in the assay with KM12 colon, 93.3%; in the assay on MDA-MB-468 breast, 77.5%.
On to `CC1(C)CC[C@]2(C(=O)Nc3ccc(Br)cc3)CC[C@]3(C)C(=CCC4[C@@]5(C)C[C@@H](O)[C@H](O)[C@@](C)(CO)C5CC[C@]43C)C2C1` (some centres undefined), for which the growth is -9.66% (active) with SR leukemia; -33.5% (active) in the assay with RPMI-8226 leukemia; -21.8% (active) with OVCAR-5 ovarian; 5.44% (active) in the assay with OVCAR-4 ovarian; 4.34% (active) in the assay with SK-OV-3 ovarian; 38.2% in the assay on IGROV1 ovarian. The growth with OVCAR-3 ovarian is -4.06% (active); in the assay on HS 578T breast, -0.476% (active); with NCI/ADR-RES ovarian it was 14.7%; in the assay on T-47D breast it was -9.58% (active); with BT-549 breast, -35.4% (active); in the assay with MDA-MB-435 melanoma, 3.33% (active). Besides, the growth in the assay on SW-620 colon was 18.8%; in the assay with MCF7 breast, 1.85% (active); in the assay on HCT-116 colon, -15.8% (active); in the assay on HCC-2998 colon it was -33.4% (active); in the assay with KM12 colon, -52.9% (active); in the assay with MDA-MB-468 breast, -3.95% (active).
With `COc1ccccc1C(=O)NN1C(=O)/C(=C/C2=Cc3ccccc3OC2)SC1=S`, the growth in the assay on SR leukemia is 92.1%; with RPMI-8226 leukemia, 88.6%; with OVCAR-5 ovarian, 109%; in the assay with OVCAR-4 ovarian it was 102%; with SK-OV-3 ovarian, 94.5%; with IGROV1 ovarian it was 107%. In addition, the growth in the assay with OVCAR-3 ovarian was 107%; with HS 578T breast it was 111%; in the assay with NCI/ADR-RES ovarian, 107%; in the assay on T-47D breast, 104%; in the assay on BT-549 breast, 83.6%; in the assay with MDA-MB-435 melanoma, 110%. For the same compound, the growth in the assay on SW-620 colon was 114%; in the assay on MCF7 breast, 92.9%; in the assay on HCT-116 colon it was 95.7%; in the assay with HCC-2998 colon, 117%; with KM12 colon it was 99.5%; in the assay on MDA-MB-468 breast, 115%.
Turning to `CN(C)c1ccnc(NCCCSC(c2ccccc2)(c2ccccc2)c2ccccc2)c1`, the growth with SR leukemia was -55.5% (active); with RPMI-8226 leukemia, -58.9% (active); in the assay with OVCAR-8 ovarian, 59.4%; in the assay with OVCAR-5 ovarian, 84.5%; with OVCAR-4 ovarian, 33.4%; in the assay with SK-OV-3 ovarian, 63%. Also, the growth with IGROV1 ovarian is 50.5%; in the assay on HS 578T breast, 59.9%; in the assay with NCI/ADR-RES ovarian, 40.4%; in the assay on T-47D breast it was 28%; in the assay with BT-549 breast, 48.9%; in the assay on SW-620 colon, 8.86% (active). Also, the growth in the assay on MCF7 breast is -35.8% (active); with HCT-116 colon, -82.3% (active); with HCC-2998 colon, 12.2%; in the assay on KM12 colon it was 46.7%; with MDA-MB-468 breast it was -34.9% (active).
For `C=C1CCC2C3(C)COC(c4ccc(F)cc4)OC3CCC2(C)C1CC(O)C1=CCOC1=O` (centres undefined), the growth in the assay with SR leukemia was 21.6%; in the assay with RPMI-8226 leukemia, 21.9%; with OVCAR-5 ovarian, 51%; with OVCAR-4 ovarian, 53.8%; with SK-OV-3 ovarian it was 98%; in the assay with IGROV1 ovarian, 36.5%. Also, the growth in the assay with OVCAR-3 ovarian is 63.4%; in the assay on HS 578T breast it was 71%; with NCI/ADR-RES ovarian, 0.657% (active); in the assay on T-47D breast it was 31.6%; with BT-549 breast it was -31.9% (active); with MDA-MB-435 melanoma, 29.6%. The growth in the assay with SW-620 colon is 2.53% (active); with MCF7 breast it was 12.3%; in the assay with HCT-116 colon it was -50.2% (active); in the assay on HCC-2998 colon, 24.3%; in the assay on KM12 colon, 49.7%; in the assay with MDA-MB-468 breast, 18.8%.
In the case of `Cc1ccccc1[C@H]1C(C(=O)c2ccc(Cl)cc2)C2(N[C@@H]1c1ccccc1)C(=O)Nc1ccccc12` (some centres undefined), the growth was -17.1% (active) in the assay with SR leukemia; -24.2% (active) with RPMI-8226 leukemia; -67.9% (active) with OVCAR-8 ovarian; -46.6% (active) with OVCAR-5 ovarian; 8.21% (active) in the assay on OVCAR-4 ovarian; -3.38% (active) with SK-OV-3 ovarian. In addition, the growth in the assay with IGROV1 ovarian is 5.88% (active); in the assay with HS 578T breast it was -28.8% (active); in the assay on T-47D breast it was 4.15% (active); in the assay on BT-549 breast, -66% (active); with MDA-MB-435 melanoma, -62.2% (active); in the assay with SW-620 colon, 0.765% (active). Further, the growth is -31.7% (active) in the assay with MCF7 breast, -84% (active) in the assay with HCT-116 colon, -41.1% (active) in the assay on HCC-2998 colon and -30.8% (active) in the assay on KM12 colon.
Consider `Cc1ccc(C(=O)CSc2nc3ccc(C)cc3c(=O)n2-c2ccc(F)cc2)cc1`, for which the growth in the assay with SR leukemia was 99.7%; in the assay on RPMI-8226 leukemia, 98.5%; in the assay on OVCAR-5 ovarian, 84.8%; in the assay on OVCAR-4 ovarian it was 28.6%; with SK-OV-3 ovarian, 54.9%; in the assay with IGROV1 ovarian, 80.5%. The growth in the assay with OVCAR-3 ovarian was 89.5%; in the assay with NCI/ADR-RES ovarian, 40.6%; in the assay on T-47D breast, 52.5%; in the assay on BT-549 breast, 73.9%; in the assay with MDA-MB-435 melanoma, 89.6%; with SW-620 colon, 89%. For the same compound, the growth was 78.1% with MCF7 breast; 18.8% in the assay with HCT-116 colon; 83.5% with HCC-2998 colon; 93.7% in the assay with KM12 colon; 67.2% in the assay on MDA-MB-468 breast.
As for `CCCCSc1nc(Nc2ccc(S(N)(=O)=O)cc2)c(C#N)c(-c2cc(OC)c(OC)c(OC)c2)n1`, the growth is 8.85% (active) in the assay with SR leukemia; 10.7% in the assay on RPMI-8226 leukemia; 31.5% in the assay with OVCAR-8 ovarian; 53.7% with OVCAR-5 ovarian; 40.2% in the assay with OVCAR-4 ovarian; 105% with SK-OV-3 ovarian. The growth in the assay with IGROV1 ovarian is 46.8%; with HS 578T breast, 67.8%; in the assay with NCI/ADR-RES ovarian, 32.5%; with T-47D breast, 15.2%; with BT-549 breast it was 44.3%; with MDA-MB-435 melanoma, 33%. Further, the growth in the assay with SW-620 colon was 48.6%; with HCT-116 colon, 21.8%; in the assay on HCC-2998 colon it was 65%; with KM12 colon, 26.6%; in the assay with MDA-MB-468 breast it was 61.2%.
